Data on 4 compounds can be found in PubChem BioAssay.

A short description of assay [1]: compound effects on lung adenocarcinoma cell viability – A549, calcein-AM fluorescence, 48 h, basal, profiling panel (AID 1162). Note: test concentration not given here. The conditions noted are these: higher = more signal.
Assay [2] in a line: compound effects on differentiated 3T3-L1 adipocyte viability – cell-based, 3T3-L1 adipocytes, calcein-AM fluorescence, 48 h, basal, profiling panel (AID 1163). Note: test concentration not given here. Conditions: 3T3-L1 adipocytes viability, higher = more signal.
Assay [3] is described as follows: compound effects on hepatocellular carcinoma cell viability – HepG2, calcein-AM fluorescence, 48 h, basal, profiling panel (AID 1164). Note: test concentration not given here. Conditions: higher = more signal.
Assay [4] can be described thus: compound effects on multiple myeloma cell viability – MM1S, calcein-AM fluorescence, 48 h, basal, profiling panel (AID 1165). Note: test concentration not given here. The conditions noted are these: higher = more signal.
Assay [5] in a line: calcein-AM signal in unstimulated myeloma cells – cell-based, calcein-AM fluorescence, 48 h, PK04 Diversity Set, profiling panel (AID 1166).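 Note: cells grown under basal conditions without added stimulus; test concentration not given here.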 Conditions: RPMI8226 myeloma viability, higher = more signal.
Assay [6] is described as follows: JC-1 mitochondrial signal, unstimulated HepG2 cells – cell-based, JC-1 fluorescence, 24 h, 100 nL compound, profiling panel (AID 1167). Note: test concentration not given here. Conditions: HepG2 mitochondrial potential, higher = more signal.
The nature of assay [7]: JC-1 mitochondrial signal, unstimulated adipocytes – cell-based, JC-1 fluorescence, 3T3-L1 adipocytes, 24 h, 100 nL compound, profiling panel (AID 1168). Note: test concentration not given here. Conditions: JC-1 mitochondrial fluorescence, higher = more signal, called active from +8 up or from −8 down.
Assay [8] can be described thus: JC-1 mitochondrial signal, unstimulated myeloma cells – cell-based, JC-1 fluorescence, RPMI8226, 24 h, 100 nL compound, profiling panel (AID 1169). Note: test concentration not given here. The conditions noted are these: JC-1 mitochondrial potential fluorescence, higher = more signal.
The nature of assay [9]: JC-1 mitochondrial signal, unstimulated MM1S myeloma – cell-based, JC-1 fluorescence, 24 h, 100 nL compound, profiling panel (AID 1170). Note: test concentration not given here. The conditions noted are these: MM1S mitochondrial potential, higher = more signal.
Assay [10] in a line: resazurin metabolic signal in A549 cells – cell-based, resazurin fluorescence, 24 h, PK04 Diversity Set, profiling panel (AID 1171). Note: test concentration not given here. Conditions: A549 viability, higher = more signal, called active from +8 up or from −8 down. Background: Resazurin is reduced to fluorescent resorufin, in cell work by metabolically active cells.
The nature of assay [11]: resazurin metabolic signal in HepG2 cells – cell-based, resazurin fluorescence, 24 h, PK04 Diversity Set, profiling panel (AID 1172). Note: test concentration not given here. The conditions noted are these: HepG2 viability, higher = more signal.
Assay [12] is described as follows: budding yeast growth changes without added modifier – OD600, strain BY4716, 24 h, basal condition, primary screen (AID 1173). Conditions: S. cerevisiae BY4716 growth, OD600, 24 h; higher = more signal, called active from +8 up or from −8 down.
Assay [13] is described as follows: viability profiling in MM1S myeloma cells – cell-based, resazurin fluorescence, basal, 24 h, PK04 Diversity Set, profiling panel (AID 1174). Note: test concentration not given here. The conditions noted are these: higher = more signal, called active from +8 up or from −8 down.
The target in assay [14] is Dihydroorotate dehydrogenase (quinone), mitochondrial (Plasmodium falciparum (isolate 3D7)) (UniProt Q08210). The assay is described as follows: inhibition of P. falciparum DHODH – biochemical, C-terminal His tag, absorbance 600 nm, primary screen (AID 1175).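 Note: recombinant parasite enzyme with a five histidine tag at its C terminus; test concentration not given here.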 Conditions: PfDHODH enzyme, DCIP absorbance 600 nm; higher = more signal, called active from +8 up or from −8 down.
Chain of Dihydroorotate dehydrogenase (quinone), mitochondrial (Plasmodium falciparum (isolate 3D7)) (Q08210 whole entry, looked up): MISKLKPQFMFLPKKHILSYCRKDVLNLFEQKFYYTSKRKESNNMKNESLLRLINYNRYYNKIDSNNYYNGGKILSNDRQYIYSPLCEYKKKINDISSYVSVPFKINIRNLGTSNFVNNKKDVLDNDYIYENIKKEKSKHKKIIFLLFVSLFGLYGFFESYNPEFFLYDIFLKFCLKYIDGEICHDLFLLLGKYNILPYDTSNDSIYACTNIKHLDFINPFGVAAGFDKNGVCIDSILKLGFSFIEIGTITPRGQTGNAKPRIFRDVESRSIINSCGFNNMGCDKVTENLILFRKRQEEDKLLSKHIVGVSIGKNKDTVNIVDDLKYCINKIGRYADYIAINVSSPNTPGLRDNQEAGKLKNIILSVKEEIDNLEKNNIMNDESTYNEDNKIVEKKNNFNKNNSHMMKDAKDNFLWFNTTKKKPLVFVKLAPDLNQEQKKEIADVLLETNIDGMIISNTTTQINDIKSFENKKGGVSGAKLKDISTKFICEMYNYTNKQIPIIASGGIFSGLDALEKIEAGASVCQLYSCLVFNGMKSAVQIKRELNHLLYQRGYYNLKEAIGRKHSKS

The nature of assay [15]: inhibition of PAO1 biofilm formation – strain PAO1, LB-PBS medium, absorbance 600 nm, primary screen (AID 1176). Note: test concentration not given here. Conditions: P. aeruginosa PAO1 growth/biofilm, A600, 12 h; higher = more signal.
Assay [16] in a line: growth modulation of vineyard yeast isolate – strain RM11-1a, OD600, basal, 24 h, primary screen (AID 1177).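 Note: cultures grown under basal conditions with no added stressor; test concentration not given here.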 Conditions: S. cerevisiae RM11-1a growth, OD600, 24 h; higher = more signal, called active from +8 up or from −8 down.
The nature of assay [17]: growth of efflux-deficient E. coli DRC39 – strain DRC39, OD650, 24 h, E. coli filamentation inducers, primary screen (AID 1178).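 Note: growth measured as culture turbidity by optical density at 650 nm; test concentration not given here.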 The conditions noted are these: E. coli DRC39 acrAB, higher = more signal, called active from +8 up or from −8 down.
Assay [18] is described as follows: growth of efflux-deficient E. coli DRC39 – strain DRC39, OD650, 48 h, E. coli filamentation inducers, primary screen (AID 1179).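 Note: screen aims at cell division blockers that make cells filament.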 The conditions noted are these: E. coli DRC39 delta-acrAB growth, higher = more signal, called active from +8 up or from −8 down.
A short description of assay [19]: viability profiling in RPMI8226 myeloma cells – cell-based, resazurin fluorescence, basal, 24 h, PK04 Diversity Set, profiling panel (AID 1180).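 Note: RPMI8826 multiple myeloma cell line at 5000 cells per well; test concentration not given here.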 Conditions: higher = more signal.
Assay [20] has as its target E3 ubiquitin-protein ligase XIAP (Homo sapiens) (UniProt P98170). The assay is described as follows: small molecules binding XIAP protein – biophysical, small-molecule microarray, fluorescence 635 nm, primary screen (AID 1181).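 Note: score merges 667 nm emission and signal to noise over triplicate slides.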 Conditions: higher = more signal.

Calls of active or inactive are those of the source. Unless noted, the rule behind the calls is not given here.

Chain of E3 ubiquitin-protein ligase XIAP (Homo sapiens) (P98170 whole entry, looked up): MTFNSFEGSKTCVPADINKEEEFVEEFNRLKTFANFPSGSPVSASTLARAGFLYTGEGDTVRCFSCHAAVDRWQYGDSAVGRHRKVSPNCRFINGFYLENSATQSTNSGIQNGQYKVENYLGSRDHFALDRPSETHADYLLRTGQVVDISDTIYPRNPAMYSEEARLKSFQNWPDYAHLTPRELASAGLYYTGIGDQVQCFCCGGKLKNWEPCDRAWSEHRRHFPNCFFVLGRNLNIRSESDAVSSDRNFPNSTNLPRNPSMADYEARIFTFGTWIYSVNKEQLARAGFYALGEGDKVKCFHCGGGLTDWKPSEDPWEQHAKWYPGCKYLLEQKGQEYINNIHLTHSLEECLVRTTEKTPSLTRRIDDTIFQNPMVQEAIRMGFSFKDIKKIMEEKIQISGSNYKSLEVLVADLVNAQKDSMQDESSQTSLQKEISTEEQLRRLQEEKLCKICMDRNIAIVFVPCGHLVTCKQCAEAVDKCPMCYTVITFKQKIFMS

With `C=C(COC)/C(=C/C[C@H](OC(=O)c1ccncc1)c1cccc(OCCO)c1)c1cc(C(=O)OC)ccc1OC`, the z-score in assay [1] was 0.404; in assay [2] it was 0.987; in assay [3], -0.0353; in assay [4] it was -1.15; in assay [5], -0.686; in assay [6], 1.51. Further, the z-score in assay [7] is 0.246 (inactive); in [8] it was -0.351; in [9], 0.0566; in [10], 1.14 (inactive); in [11], 0.13; in [12], -0.0964 (inactive). Moreover, the z-score was 0.544 (inactive) in assay [13]; -0.21 (inactive) in [15]; -0.42 (inactive) in assay [16]; 0.629 (inactive) in [17]; 0.237 (inactive) in assay [18]; 0.406 in assay [19]. Moreover, the composite z-score in [14] is -2.67 (inactive); in assay [20], -0.102.
As to `O=C1C2C=CC(C(O)c3cccs3)N(Nc3ccccc3F)C2C(=O)N1c1ccccc1` (stereo not given), the z-score was -0.543 in [1]; 0.289 in assay [2]; -0.901 in [3]; 0.46 in [4]; 0.167 in assay [5]; -0.686 in assay [6]. In addition, the z-score in assay [7] was 0.321 (inactive); in [8], 0.635; in assay [9], -0.947; in assay [10], 0.433 (inactive); in assay [11], 1.21; in [12], -1.3 (inactive). In addition, the z-score was 0.982 (inactive) in [13]; 0.574 (inactive) in assay [15]; -0.24 (inactive) in [16]; -0.0052 (inactive) in assay [17]; 1.05 (inactive) in [18]; 0.562 in [19]. For the same compound, the composite z-score is 0.609 (inactive) in assay [14] and 0.33 in assay [20].
Regarding `CCOC(=O)C1=CCC(c2ccc(C#N)cc2)N(S(=O)(=O)c2ccc(C)cc2)C1` (stereo not given), the z-score in assay [1] was -1.14; in [2] it was -0.68; in [3], 0.109; in assay [4], -0.548; in [5], -0.741; in assay [6] it was -0.259. The z-score was 0.345 (inactive) in assay [7]; -0.516 in assay [8]; -1.71 in [9]; -0.343 (inactive) in assay [10]; -0.688 in assay [11]; 0.916 (inactive) in assay [12]. In addition, the z-score in assay [13] was -1.35 (inactive); in assay [15], 0.654 (inactive); in assay [16], 0.906 (inactive); in [17] it was -0.445 (inactive); in [18] it was 0.435 (inactive); in [19], -1.94. The composite z-score in assay [14] was -0.496 (inactive); in [20], -0.187.
For the compound `COc1ccc(C(=O)Nc2cccc(CN3C(=O)[C@]4(O[C@H](CC(=O)N5CCC[C@H]5CO)[C@@H]([Si](C)(C)c5ccc(OC)cc5)[C@@H]4C)c4ccccc43)c2)cc1`, the z-score in assay [1] is -0.806; in assay [2], 0.902; in assay [3] it was -3.13; in assay [4] it was -2.71; in [5] it was -4.33; in assay [6], -1.73. Also, the z-score in assay [7] is 0.248 (inactive); in assay [8], -1.1; in assay [9], -1.64; in [10] it was -2.2 (inactive); in assay [11], -1.72; in [12], -0.268 (inactive). Besides, the z-score in assay [13] was -2.7 (inactive); in [15], 0.0943 (inactive); in [16], 0.312 (inactive); in assay [17] it was 0.951 (inactive); in assay [18] it was 0.441 (inactive); in [19], -4.84. Further, the results for the composite z-score in assay [14] and in [20] were -2.54 (inactive) and -0.0998, respectively.
